Screening results from PubChem.
This is a sample that favours compounds with a hit; in the whole collection about 2.4% have one here.
D2 ag-1: human D2 receptor agonism in beta-arrestin assay; P14416; DiscoveRx PathHunter D2 beta-arrestin, luminescence, 90 min; 100% = 57 uM dopamine signal; AID 624465; 360,000 compounds, 0.084% hits; activation, % (concentration not given with the values); in the data active = activation above about 40%; inconclusive = between about 15% and that limit
Target sequence (P14416 whole entry, looked up): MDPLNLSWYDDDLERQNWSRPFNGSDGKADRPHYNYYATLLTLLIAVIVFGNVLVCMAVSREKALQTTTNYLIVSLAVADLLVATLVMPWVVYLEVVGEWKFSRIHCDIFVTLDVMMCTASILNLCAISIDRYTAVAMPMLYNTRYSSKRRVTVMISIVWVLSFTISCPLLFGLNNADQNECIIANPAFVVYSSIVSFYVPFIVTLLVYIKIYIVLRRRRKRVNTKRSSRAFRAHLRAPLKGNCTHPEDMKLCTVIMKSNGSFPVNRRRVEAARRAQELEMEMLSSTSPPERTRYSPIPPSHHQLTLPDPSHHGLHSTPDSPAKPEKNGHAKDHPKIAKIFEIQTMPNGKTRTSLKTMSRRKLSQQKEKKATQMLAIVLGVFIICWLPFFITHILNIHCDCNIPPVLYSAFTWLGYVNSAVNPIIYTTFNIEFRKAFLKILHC
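Agonist mode: compounds alone added to overnight-plated D2 PathHunter cells for 90 min at 37 C, with 57 uM final dopamine (EC100) defining full response. Beta-arrestin recruitment detected by chemiluminescent reagent, read after 1 h at ambient temperature.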
D2 ag-2: D2 dopamine receptor (human) agonism | P14416 | HEK293 T-REx D2 cells, calcium flux agonist mode | activation, % at 2 µM | 340,000 compounds, 0.53% hits | AID 485358;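 active = activation over 3 SD above normal in the single-dose calcium agonist read, cut at about 30% in these data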; note: 0% is about no effect
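Agonism scored from kinetic calcium signal (1 read/sec, 180 s) following compound pin transfer, after a 10 s baseline. Cells: HEK293 Trex line expressing inducible D2 receptor coupled to calcium, dye-loaded after overnight culture at 30 C.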
D2 PAM-1: D2 dopamine receptor (human) potentiation; P14416; HEK293 T-REx D2, calcium flux, EC20 dopamine potentiation; potentiation, % at 10 µM; 340,000 compounds, 0.34% hits; AID 485347;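 active = potentiation over 3 SD above the plate norm, cut at about 30% in these data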; note: 0% is about no effect
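Potentiation of an EC20 dopamine calcium response is measured in a force-coupled, tetracycline-inducible Hek293 Trex D2 line. Compound-only kinetic reads over 180 s flag agonists before dopamine addition.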
D2 PAM-2: human D2 receptor positive allosteric modulation; potentiation, % (no concentration beside the values); P14416; 360,000 compounds, 0.23% hits; DiscoveRx D2 beta-arrestin cells, luminescence, 90 min; 100% = 57 uM dopamine signal; in the data active = potentiation above about 50%; inconclusive = mostly about 30% to 49%
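PathHunter beta-arrestin assay in DiscoveRx D2 cells. Compounds were added with an EC20 of dopamine (50 nM final) for 90 min at 37 deg C. Luminescence was read 1 h after detection reagent, with 57 uM dopamine as the EC100 control.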
D2 antag: antagonizes the human D2 dopamine receptor. P14416. HEK293 TREx D2 cells, calcium flux, dopamine EC80. inhibition, % at 10 µM. 340,000 compounds, 2% hits; in the data active = inhibition above about 30%; inactive = below that, where a call was filed; note: 0% is about no effect
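Tetracycline-induced HEK293 TREx cells expressing D2 receptor forced-coupled to calcium signalling, loaded with no-wash calcium dye. Compounds added and calcium flux read 180 s, then dopamine added at EC80 and read a further 180 s.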
* marks the source's active call; other numbers are inactive results; ? = inconclusive; / = no result shown; ! = a repeat was not active.

SMILES | D2 ag-1 | D2 ag-2 | D2 PAM-1 | D2 PAM-2 | D2 antag
O=C(CN1CCN(c2ccccn2)CC1)Nc1cccc(C(F)(F)F)c1 | 2.2 | 24.2 | -31.5 | -9.6 | 48.2*
COc1cccc(NC(=O)C2CCC(CNS(=O)(=O)c3ccc4c(c3)CCCC(=O)N4)CC2)c1 (stereo not given) | / | -0.7 | -6.2 | / | /
COc1ccc(N2CC(NC(=O)C(=O)c3c[nH]c4ccccc34)CC2=O)cc1 (stereo not given) | / | -0.2 | -11.3 | / | /
COc1ccc(/C=C(\C#N)C(=O)OC2CCOC2=O)cc1 (stereo not given) | -1.4 | 0.0 | 6.7 | -14.8 | 33.4*
Cc1cc(C)c(NC(=O)C(C)n2c(=O)cc(C)c3c(C)nn(-c4ccccc4)c32)c(C)c1 (stereo not given) | / | / | 3.1 | / | /
Cn1nnc2cc(C(=O)N3CCCCCC3)ccc21 | -0.9 | 0.5 | -7.0 | 1.6 | -15.5
Cc1cc(C)c(C#N)c(N2CCN(Cc3ccc4c(c3)OCO4)CC2)n1 | -5.9 | 0.1 | -19.9 | -36.7 | 97.8*
COCCNC(=O)/C(C#N)=C/c1cc(C(C)C)c(OC)cc1C | -8.4 | -0.7 | -23.1 | -3.6 | 24.2
CCOc1cccc(C(=O)Nc2ccc3oc(-c4ccncc4)nc3c2)c1 | / | -1.0 | -6.4 | / | /
Oc1ccc2ccccc2c1C=Nc1cc(C(F)(F)F)ccc1N1CCCC1 | 6.8 | -0.3 | 11.2 | 55.2* | 6.2
CN1CCN(S(=O)(=O)c2ccc(SCCOc3ccccc3)nc2)CC1 | -3.5 | -0.7 | -2.4 | -8.4 | 8.5
Cc1cccn2c(=S)[nH]nc12 | 7.2 | / | / | -11.4 | /
COC(=O)Cn1c(SCc2ccccc2)nc2ccccc21 | -0.5 | -0.6 | 31.3* | -3.8 | -1.4
CC(=O)SCC[N+](C)(C)C | -5.6 | 4.2 | -2.7 | 2.9 | 35.9*
O=C(CNCc1cccnc1)Nc1cc(C(F)(F)F)ccc1N1CCOCC1 | -5.6 | 0.7 | -8.4 | -14.5 | 3.2
O=c1[nH]c(=S)[nH]c2c1C(c1ccc(F)cc1)OC(CCC(F)(F)F)C2 (stereo not given) | -2.6 | / | / | -6.9 | /
Cc1ccc2cc(CN(CC3CCCO3)C(=S)NCc3ccco3)c(=O)[nH]c2c1C (stereo not given) | -11.0 | -1.0 | 5.0 | -5.3 | 33.2*
CCOC(=O)c1c(NC(=O)CSc2ncn[nH]2)sc(C(=O)NC)c1C | 1.7 | -0.2 | -14.0 | -8.2 | -11.0
c1ccc(CN(CC2=NCCN2)c2ccccc2)cc1 | -6.2 | 1.8 | 1.3 | -17.2 | 40.8*!
O=C(O)CC/C(=N\Nc1ccc(S(=O)(=O)N2CCOCC2)cc1[N+](=O)[O-])c1cccs1 | -5.4 | -1.4 | -1.7 | -8.0 | 30.0*
Cc1ccc(SCC(=O)NC(C)(C)C)cc1 | 0.2 | -0.1 | 1.3 | -2.7 | 36.8*
COc1ccc(-c2cc(C(=O)Nc3cc(C)on3)no2)cc1 | -0.6 | 1.9 | -9.5 | -8.8 | 3.0
COC(=O)c1cc(S(=O)(=O)N2CCN(c3ccc(C(C)=O)cc3)CC2)c[nH]1 | 5.9 | / | / | -25.9 | /
O=C(OCn1nnc2ccccc2c1=O)c1ccco1 | -0.3 | -0.1 | -6.3 | -7.4 | -12.3
CCCn1c(-c2cccc([N+](=O)[O-])c2)nc2c1c(=O)[nH]c(=O)n2Cc1ccccc1 | -4.0 | 2.4 | 9.9 | -1.5 | -4.9
SMILES | D2 ag-1 | D2 ag-2 | D2 PAM-1 | D2 PAM-2 | D2 antag
O=C(c1ccc(-c2ccccc2)cc1)N1CCN(Cc2ccccn2)CC1 | -2.2 | / | / | -1.3 | /
COc1ccc(NC(=O)NCCCN2CCc3ccccc3C2)cc1 | 3.8 | 1.3 | -34.2 | -9.5 | 42.9*
COC(=O)c1ccccc1-n1c(CCC(=O)O)ccc1-c1ccc(F)cc1 | 8.9 | 0.3 | 0.2 | 56.0* | 3.4
Cc1ccc(N=Cc2sc(O)c3ccccc23)c(C)c1 | -6.8 | 11.0 | -9.4 | ? | 58.1*
c1ccc(CCCCNCC2COc3ccccc3O2)cc1 (stereo not given) | -1.8 | 8.2 | -42.6 | -4.7 | 95.9*
Cc1nc(-c2ccc(F)cc2)c(CC(=O)N(C)CC(=O)Nc2ccc(Br)cc2C)s1 | -4.1 | 0.7 | -25.1 | -5.1 | 58.5*
Cc1ccc(NC(=O)CN(C)C(=O)c2ccc(Sc3nncn3C)c([N+](=O)[O-])c2)cc1 | 11.5 | 0.5 | 11.8 | -2.4 | 16.8
Cc1c(C=NNC(=O)c2ccc(Br)cc2)c2ccccn2c1C(=O)c1ccncc1 | -2.5 | / | / | -18.0 | /
Oc1ccccc1N1CCN(c2ncnc3scc(-c4ccccc4)c23)CC1 | 5.0 | 9.1 | 33.1* | 9.8 | -1.2
C[C@H]1O[C@@H](O[C@H]2CC[C@@]3(C)C(CC[C@]4(C)C3C=CC3=C5CC(C)(C)CC[C@]5(CO)[C@H](O)C[C@]34C)[C@]2(C)CO)[C@H](O)[C@@H](O[C@@H]2O[C@H](CO)[C@@H](O)[C@H](O)[C@H]2O)[C@H]1O (stereo not given in full) | 0.0 | / | / | -34.3 | /
CCc1ccccc1NC(=O)c1ccc2c(O)c(S(=O)(=O)c3ccccc3)c(=O)[nH]c2c1 | / | 0.9 | 2.1 | / | /
N#CC1(c2ccccc2)CCC(NCCc2ccccc2)CC1 (stereo not given) | -0.3 | 2.7 | -24.2 | -19.5 | 45.6*
O=C(CCN1CCc2ccccc2C1)Nc1ccc2c(c1)OCO2 | -1.6 | 0.3 | -26.4 | -39.2 | 58.5*
CCOc1c(Cl)cc(Cl)cc1CNCCSc1nnnn1C | / | 0.0 | / | / | /
OC(CNCC1COc2ccccc2O1)COCc1cccs1 (stereo not given) | -3.0 | 0.2 | -34.6 | -14.0 | 30.8*
CCn1c(SC(C)C(=O)Nc2nccs2)nnc1-c1ccncc1 (stereo not given) | -3.6 | 0.8 | -0.6 | 5.3 | 4.2
O=C(CC1N=C2c3ccccc3N=C(SCC(=O)Nc3ccccc3F)N2C1=O)NCc1cccs1 (stereo not given) | / | / | 9.1 | / | /
CSc1ccc(CCNC(=O)c2c(C)oc3ncn(C)c(=O)c23)cc1 | / | -0.6 | -11.1 | / | /
NC(=O)C1CCN(C(=O)CN2CCc3ccccc32)CC1 | 1.5 | -0.7 | -14.0 | 0.7 | 45.3*
C/C(=N\NC(=O)c1ccccn1)c1ccc(C(=O)O)s1 | / | -1.4 | -7.2 | / | 59.3*
C=CC(COCc1ccccc1)N(C(=O)OC(C)(C)C)S(=O)(=O)c1ccccc1Br (stereo not given) | -0.3 | 0.9 | 7.3 | -4.3 | 68.0*
CCOc1ccccc1CNC(=O)c1ccc2nc(N3CCC(C)CC3)sc2c1 | / | 0.2 | 1.1 | / | /
CS(=O)(=O)N1CCC(NC(=O)Nc2ccc(OC(F)(F)F)cc2)CC1 | -4.9 | -1.1 | 2.9 | -13.8 | -0.1
Cc1cc(N2CCCCC2)nc(N)n1 | -4.9 | 68.9* | -14.4 | -7.2 | 60.1*
C=CCN(CC=C)C(=O)Cc1ccc(F)cc1 | -0.3 | 0.0 | -4.2 | -4.1 | 31.1*
